# LEDGF integ inh: blocks HIV-1 LEDGF/p75-dependent DNA integration; TR-FRET IN-LEDGF/p75 DNA integration, Eu/Cy5; inhibition, % at 3.7 µM; 0.64% of 370,000 active;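 active = inhibition above the screen-wide mean plus 3 SD, cut at about 13% in these data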;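 note: signal is the Cy5 over europium emission ratio at 671 and 618 nm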
# rCAG RNA binder: binds r(CAG) RNA repeats | inhibition, % at 3 µM | r(CAG) RNA repeat, TO-PRO-1 dye displacement fluorescence | 1.3% of 370,000 active;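 active = inhibition above the plate cutoff, the mean of all test compounds on that plate plus 3 SD, cut at about 35% in these data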;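 note: higher means more dye released from RNA so lower well fluorescence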
# UHRF1 binding: UHRF1 methyl-DNA binding inhibition | 0.75% of 370,000 active | Q96T88 | AID 687016 | UHRF1 binding to methylated oligo, TR-FRET | inhibition, % at 4.4 µM; in the data active = inhibition above about 21%;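 note: UHRF1 SRA domain binding a hemimethylated CpG hairpin DNA probe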
# Target sequence (Q96T88 whole entry, looked up, the tested form may be a part): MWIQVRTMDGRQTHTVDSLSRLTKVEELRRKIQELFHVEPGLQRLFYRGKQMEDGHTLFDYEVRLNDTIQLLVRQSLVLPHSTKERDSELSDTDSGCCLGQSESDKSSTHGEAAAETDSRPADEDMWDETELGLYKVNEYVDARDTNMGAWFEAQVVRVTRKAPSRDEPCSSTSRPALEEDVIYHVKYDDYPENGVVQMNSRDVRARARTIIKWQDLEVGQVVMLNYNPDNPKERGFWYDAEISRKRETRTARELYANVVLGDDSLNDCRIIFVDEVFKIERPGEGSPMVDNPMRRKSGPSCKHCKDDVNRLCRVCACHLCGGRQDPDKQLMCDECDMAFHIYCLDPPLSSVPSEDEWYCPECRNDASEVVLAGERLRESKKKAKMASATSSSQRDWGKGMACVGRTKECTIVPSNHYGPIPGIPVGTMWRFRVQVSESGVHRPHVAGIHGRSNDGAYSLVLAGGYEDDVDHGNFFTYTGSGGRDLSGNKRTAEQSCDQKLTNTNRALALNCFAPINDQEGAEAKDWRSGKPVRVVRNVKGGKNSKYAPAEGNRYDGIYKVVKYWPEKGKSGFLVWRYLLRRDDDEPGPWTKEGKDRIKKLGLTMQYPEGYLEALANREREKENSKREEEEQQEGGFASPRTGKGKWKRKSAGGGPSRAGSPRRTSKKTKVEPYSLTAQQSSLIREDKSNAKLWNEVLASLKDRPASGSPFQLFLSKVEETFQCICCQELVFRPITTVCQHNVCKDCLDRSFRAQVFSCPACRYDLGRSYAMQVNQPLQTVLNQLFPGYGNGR
# MBD2 inh: MBD2-methylated oligo binding inhibition. Q9UBB5. TR-FRET, MBD2 binding to methylated oligonucleotide. inhibition, % at 4.4 µM. 0.31% of 370,000 active. AID 686964; in the data active = inhibition above about 13%
# PRMT1 inh: inhibitors of human PRMT1; Q99873; recombinant PRMT1, activity-based probe fluorescence polarization; inhibition, % at 2.79 µM; 1.3% of 370,000 active; AID 652257;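 active = inhibition above about 21% made by adding two undisclosed values, limit read from the data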
# ABHD5-PLIN5 inh: inhibitors of human ABHD5-perilipin-5 interaction; Split G. princeps luciferase complementation, luminescence, 4 h; inhibition, % at 4 µM; 0.78% of 360,000 active; AID 602281;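 active = inhibition above the mean inhibition across every tested compound plus 3 SD, cut at about 22% in these data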
# IN multimer up: HIV-1 integrase multimerization activation, counter-screen; TR-FRET HIV-1 integrase multimerization, biochemical; AID 1053131; activation, % at 7.7 µM; shares compounds with LEDGF integ inh; 17% of 2,000 active; in the data active = activation above about 8.9%
# TRFRET interf: optically interferes with TR-FRET readout in LEDGF counter-screen | shares compounds with LEDGF integ inh | TR-FRET optical interference counterscreen, HIV-1 IN multimerization | inhibition, % at 7.7 µM | 2,000 tested, under 10 active | AID 1053135;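 active = inhibition above the mean over all tested compounds plus 3 SD, which no compound reached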
# IN-LEDGF confirm: LEDGF/p75-dependent HIV-1 integration inhibition, confirmation; AID 1053136; shares compounds with LEDGF integ inh; TR-FRET LEDGF/p75-dependent HIV-1 integration, biochemical; 36% of 2,000 active; inhibition, % at 3.7 µM; in the data active = inhibition above about 14%
# Numbers stand for hits; 0 = inactive; - = no result shown. Only some compounds are listed: those with a hit (about 4.1% of all), similar ones and a draw of the others.
SMILES,LEDGF integ inh,rCAG RNA binder,UHRF1 binding,MBD2 inh,PRMT1 inh,ABHD5-PLIN5 inh,IN multimer up,TRFRET interf,IN-LEDGF confirm
COc1ccc(C(O)C(CN2CCOCC2)c2ccccc2)cc1F (centres undefined),0,0,0,0,0,0,-,-,-
COC(=O)[C@@]12C[C@@H](CC(=O)N3CCN(C(=O)c4ccco4)CC3)C(=O)N(Cc3cccc4ccccc34)C1=CCC(C)(C)C2,21,0,0,0,0,0,0,0,0
Cc1cc(C)cc(CC(=O)N2CCC2(C)C(=O)NS(=O)(=O)c2cccc(OC(F)F)c2)c1 (centres undefined),17,0,0,0,0,0,0,0,0
COc1ccc(NC(=O)N[C@@H](CCSC)C(=O)O)cc1Cl,81.3,0,0,0,0,0,0,0,0
Cc1cccc(C2=CC(=O)CC(C)(C)C2=O)c1,0,0,0,0,0,-,-,-,-
O=C(NNC(=O)C1CCCCC1)c1ccc(Br)cc1,15,0,0,0,0,0,0,0,0
CN(C)c1ccc(N=Cc2cccn2C)cc1,22.5,0,0,0,0,0,0,0,0
Cc1ccc(NC(=O)CSc2nnc(-c3cc(-c4ccc(Cl)cc4)n[nH]3)n2N)cc1,0,0,0,0,0,-,-,-,-
CCCCN=C(N)NC(=O)c1ccccc1,0,0,0,0,0,-,-,-,-
O=C1CCc2cc(S(=O)(=O)N3CCN(c4ccccc4Cl)CC3)ccc2N1,0,0,0,0,0,-,-,-,-
Cc1nonc1N1CCN(Cc2cn[nH]c2-c2ccc3c(c2)OCO3)CC1,53,0,0,0,0,0,0,0,0
O=C(NC1CCCCN(Cc2ccc(Cl)cc2)C1=O)c1ccccc1-c1ccc(Cl)c(Cl)c1 (centres undefined),0,0,0,0,0,-,-,-,-
COc1cc2c3nnc(-c4ccc(F)cc4)c-3cn(Cc3ccccc3)c2cc1OC,31.0,0,0,0,0,0,0,0,0
CCc1ccc(CCNC(=O)OC2CC3CC2[C@H]2CCCCN2C3)cc1 (some centres undefined),0,0,0,0,0,-,-,-,-
COC(=O)[C@]12C[C@H](CC(=O)N3CCC(c4ccccc4)CC3)C(=O)N(Cc3ccc(Cl)cc3Cl)C1=C[C@H](COCc1ccccc1)O[C@@H]2C,0,0,0,0,0,-,-,-,-
CCCCCCCCNS(=O)(=O)/C=C/c1ccccc1CNC(=O)OC(C)(C)C,0,0,0,0,0,-,-,-,-
CCC1COC(c2cccn2Cc2ccc(Cl)cc2)=N1 (centres undefined),14.3,0,0,0,0,0,0,0,0
Cc1ccccc1C(=O)Nc1scc(-c2ccc(Br)cc2)c1C(=O)O,0,0,0,0,0,0,-,-,-
C/C(=C\C(=O)c1ccccc1)Nc1ccc(N2CCOCC2)cc1,21.8,0,0,0,0,0,0,0,0
COc1ccc(/C=N/Nc2nnc(C)n2N)cc1OC,48,0,0,0,0,0,0,0,0
N#Cc1c(NC(=O)COC(=O)C2CC3C=CC2C3)oc(-c2ccccc2)c1-c1ccccc1 (centres undefined),18,0,0,0,0,0,0,0,0
O=S1(=O)c2ccc(Br)cc2OC2CCCN1C2 (centres undefined),0,0,0,0,0,-,-,-,-
COC(=O)C1=C(C)NC(=S)NC1c1ccc(Br)cc1 (centres undefined),0,0,0,0,0,-,-,-,-
O=C(CCC(=O)c1ccccc1)Nc1ccccc1,14.4,0,0,0,0,0,0,0,0
CC1CCN(C(=O)c2ncn3c2C(=O)NC[C@@H]3C)CC1,0,0,0,0,0,-,-,-,-
